In PubChem BioAssay (NCATS):
Inconclusive results are not listed. Where a call stands in place of a potency, no number is given. The source made the active and inactive calls. The call rests on the fitted dose curve; in most records, active means well fitted inhibition curve with a large enough effect; inconclusive means small, poorly fitted or top-dose-only effect; inactive means flat fitted curve, though single readings scatter.
Potency means the concentration at half of the fitted maximal effect.

What follows are compounds tested on CP247 (assay: qHTS profiling for inhibitors of Plasmodium falciparum proliferation (AID 504749; further: nearly all actives have a fitted effect of over 60% in size)). Conditions: P. falciparum in erythrocytes, SYBR Green DNA, 72 h; series mostly up to 12.8 µM.
Method in brief: (§1)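 Parasite proliferation within erythrocytes, 72 h exposure. Endpoint: SYBR Green I fluorescence after overnight lysis at room temperature. Controls: 0.29 uM artemisinin, DMSO.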
For `CC1(C)S[C@H]2C(NC(=O)[C@@H](N)c3ccc(O)cc3)C(=O)N2[C@@H]1C(=O)O` (some centres not stated), the Potency was “inactive”. `CN(C)CCc1c[nH]c2ccc(CC3COC(=O)N3)cc12` (configuration not stated) was tested, and the Potency was “inactive”. In the case of `CC(C)Oc1ccc2c(=O)cc(-c3ccccc3)oc2c1`, the Potency is reported as “inactive”. `N[C@@H]1C(O)OC(CO)C(O)C1O` (some centres not stated) was tested, and the Potency was “inactive”. With `CO[C@]12C(COC(N)=O)C3=C(C(=O)C(C)=C(N)C3=O)N1CC1NC12` (some centres not stated) the Potency was 1410 nM (active). In the case of `C[C@@]12C=CC(=O)C=C1CCC1C3CC(O)[C@@](O)(C(=O)CO)[C@]3(C)CC(O)[C@]12F` (some centres not stated), the Potency is reported as “inactive”. In the case of `CCC1OC(=O)C(C)[C@@H](O[C@H]2C[C@@](C)(OC)C(O)C(C)O2)C(C)[C@@H](O[C@@H]2OC(C)CC(N(C)C)C2O)[C@@](C)(O)CC(C)C(=O)[C@@H](C)C(O)[C@]1(C)O` (some centres not stated), the Potency is reported as “inactive”. For `CC1C2CCC3C4CC=C5CC(N(C)C)CC[C@@]5(C)C4CC[C@@]32CN1C` (some centres not stated), the Potency was “inactive”. `CCC(C)C(=O)OC1CC(O)C=C2C=CC(C)C(CCC(O)CC(O)CC(=O)O)C21` (configuration not stated) was tested, and the Potency was “inactive”. `OCC1OC(n2cnc3c(=S)nc[nH]c32)C(O)C1O` (configuration not stated) was tested, and the Potency was “inactive”.

These compounds were tested on CP250 in the same assay as above. Conditions: P. falciparum in erythrocytes, SYBR Green DNA, 72 h; series mostly up to 12.8 µM.
Method in brief: as §1
With `CC1(C)S[C@H]2C(NC(=O)[C@@H](N)c3ccc(O)cc3)C(=O)N2[C@@H]1C(=O)O` (some centres not stated) the Potency was “inactive”. `CN(C)CCc1c[nH]c2ccc(CC3COC(=O)N3)cc12` (configuration not stated) was tested, and the Potency was “inactive”. In the case of `CCCCCCCCCc1ccc(OCCOCCOCCOCCOCCOCCOCCOCCOCCO)cc1`, the Potency is reported as “inactive”. With `N[C@@H]1C(O)OC(CO)C(O)C1O` (some centres not stated) the Potency was “inactive”. `CC(=O)OCC(=O)[C@@]12OC3(CCCC3)OC1CC1C3CCC4=CC(=O)C=C[C@@]4(C)[C@]3(F)C(O)C[C@]12C` (some centres not stated) was tested, and the Potency was “inactive”. `CC(=O)[C@]1(O)CCC2C3C=C(Cl)C4=CC(=O)C5CC5[C@@]4(C)C3CC[C@]21C` (some centres not stated) was tested, and the Potency was “inactive”. With `CO[C@]12C(COC(N)=O)C3=C(C(=O)C(C)=C(N)C3=O)N1CC1NC12` (some centres not stated) the Potency was 1120 nM (active). With `C[C@@]12C=CC(=O)C=C1CCC1C3CC(O)[C@@](O)(C(=O)CO)[C@]3(C)CC(O)[C@]12F` (some centres not stated) the Potency was “inactive”. For `CCC1OC(=O)C(C)[C@@H](O[C@H]2C[C@@](C)(OC)C(O)C(C)O2)C(C)[C@@H](O[C@@H]2OC(C)CC(N(C)C)C2O)[C@@](C)(O)CC(C)C(=O)[C@@H](C)C(O)[C@]1(C)O` (some centres not stated), the Potency was “inactive”. With `CC1C2CCC3C4CC=C5CC(N(C)C)CC[C@@]5(C)C4CC[C@@]32CN1C` (some centres not stated) the Potency was “inactive”. In the case of `CCC(C)C(=O)OC1CC(O)C=C2C=CC(C)C(CCC(O)CC(O)CC(=O)O)C21` (configuration not stated), the Potency is reported as “inactive”. For `OCC1OC(n2cnc3c(=S)nc[nH]c32)C(O)C1O` (configuration not stated), the Potency was “inactive”.

Each compound was assayed on CP252 in the same assay as above. Conditions: P. falciparum in erythrocytes, SYBR Green DNA, 72 h; series mostly up to 12.8 µM.
Method in brief: as §1
`CC1(C)S[C@H]2C(NC(=O)[C@@H](N)c3ccc(O)cc3)C(=O)N2[C@@H]1C(=O)O` (some centres not stated) was tested, and the Potency was “inactive”. `CN(C)CCc1c[nH]c2ccc(CC3COC(=O)N3)cc12` (configuration not stated) was tested, and the Potency was “inactive”. In the case of `C[C@@]12CCC(=O)C=C1C=CC1C2CC[C@]2(C)C1CC[C@@]21CCC(=O)O1` (some centres not stated), the Potency is reported as “inactive”. For `CC(C)Oc1ccc2c(=O)cc(-c3ccccc3)oc2c1`, the Potency was “inactive”. With `CCCCCCCCCc1ccc(OCCOCCOCCOCCOCCOCCOCCOCCOCCO)cc1` the Potency was “inactive”. In the case of `N[C@@H]1C(O)OC(CO)C(O)C1O` (some centres not stated), the Potency is reported as “inactive”. With `CCC(=O)O[C@@]1(C(=O)CCl)C(C)CC2C3CCC4=CC(=O)C=C[C@@]4(C)[C@]3(F)C(O)C[C@]21C` (some centres not stated) the Potency was 12600 nM (active). With `CC(=O)[C@]1(O)CCC2C3C=C(Cl)C4=CC(=O)C5CC5[C@@]4(C)C3CC[C@]21C` (some centres not stated) the Potency was “inactive”. In the case of `CO[C@]12C(COC(N)=O)C3=C(C(=O)C(C)=C(N)C3=O)N1CC1NC12` (some centres not stated), the Potency is reported as 794 nM (active). With `C[C@@]12C=CC(=O)C=C1CCC1C3CC(O)[C@@](O)(C(=O)CO)[C@]3(C)CC(O)[C@]12F` (some centres not stated) the Potency was “inactive”. In the case of `CCC1OC(=O)C(C)[C@@H](O[C@H]2C[C@@](C)(OC)C(O)C(C)O2)C(C)[C@@H](O[C@@H]2OC(C)CC(N(C)C)C2O)[C@@](C)(O)CC(C)C(=O)[C@@H](C)C(O)[C@]1(C)O` (some centres not stated), the Potency is reported as “inactive”. With `CC1C2CCC3C4CC=C5CC(N(C)C)CC[C@@]5(C)C4CC[C@@]32CN1C` (some centres not stated) the Potency was “inactive”. In the case of `CCC(C)C(=O)OC1CC(O)C=C2C=CC(C)C(CCC(O)CC(O)CC(=O)O)C21` (configuration not stated), the Potency is reported as “inactive”. In the case of `OCC1OC(n2cnc3c(=S)nc[nH]c32)C(O)C1O` (configuration not stated), the Potency is reported as “inactive”.

Each compound was assayed on CP256 in the same assay as above. Conditions: P. falciparum in erythrocytes, SYBR Green DNA, 72 h; series mostly up to 12.8 µM.
Method in brief: as §1
For `CC1(C)S[C@H]2C(NC(=O)[C@@H](N)c3ccc(O)cc3)C(=O)N2[C@@H]1C(=O)O` (some centres not stated), the Potency was “inactive”. `CN(C)CCc1c[nH]c2ccc(CC3COC(=O)N3)cc12` (configuration not stated) was tested, and the Potency was “inactive”. With `C[C@@]12CCC(=O)C=C1C=CC1C2CC[C@]2(C)C1CC[C@@]21CCC(=O)O1` (some centres not stated) the Potency was “inactive”. With `NC(CCC(=O)N[C@@H](CS)C(=O)NCC(=O)O)C(=O)O` (some centres not stated) the Potency was 8910 nM (active). In the case of `CC(C)Oc1ccc2c(=O)cc(-c3ccccc3)oc2c1`, the Potency is reported as “inactive”. With `N[C@@H]1C(O)OC(CO)C(O)C1O` (some centres not stated) the Potency was “inactive”. In the case of `CC(=O)OCC(=O)[C@@]12OC3(CCCC3)OC1CC1C3CCC4=CC(=O)C=C[C@@]4(C)[C@]3(F)C(O)C[C@]12C` (some centres not stated), the Potency is reported as “inactive”. With `CCC1OC(=O)CC(O)C(C)[C@@H](O[C@@H]2OC(C)[C@H](O[C@@H]3C[C@@](C)(O)C(O)C(C)O3)C(N(C)C)C2O)[C@H](CC=O)CC(C)C(=O)/C=C/C(C)=C/[C@@H]1COC1OC(C)C(O)C(OC)[C@@H]1OC` (some centres not stated) the Potency was 1410 nM (active). For `C=Cc1c(C)/c2[n-]/c1=C\c1[n-]c(c(CC)c1C)/C=c1\[n-]c3c(c1C)C(=O)C(C(=O)[O-])C=3c1[n-]c(c(C)c1CCC(=O)[O-])\C=2.[Cu].[Na+].[Na+]` (configuration not stated), the Potency was “inactive”. In the case of `CC(=O)[C@]1(O)CCC2C3C=C(Cl)C4=CC(=O)C5CC5[C@@]4(C)C3CC[C@]21C` (some centres not stated), the Potency is reported as “inactive”. `CO[C@]12C(COC(N)=O)C3=C(C(=O)C(C)=C(N)C3=O)N1CC1NC12` (some centres not stated) was tested, and the Potency was 5010 nM (active). With `C[C@@]12C=CC(=O)C=C1CCC1C3CC(O)[C@@](O)(C(=O)CO)[C@]3(C)CC(O)[C@]12F` (some centres not stated) the Potency was “inactive”. `CCC1OC(=O)C(C)[C@@H](O[C@H]2C[C@@](C)(OC)C(O)C(C)O2)C(C)[C@@H](O[C@@H]2OC(C)CC(N(C)C)C2O)[C@@](C)(O)CC(C)C(=O)[C@@H](C)C(O)[C@]1(C)O` (some centres not stated) was tested, and the Potency was “inactive”. For `CC1C2CCC3C4CC=C5CC(N(C)C)CC[C@@]5(C)C4CC[C@@]32CN1C` (some centres not stated), the Potency was “inactive”. For `CCC(C)C(=O)OC1CC(O)C=C2C=CC(C)C(CCC(O)CC(O)CC(=O)O)C21` (configuration not stated), the Potency was “inactive”. With `OCC1OC(n2cnc3c(=S)nc[nH]c32)C(O)C1O` (configuration not stated) the Potency was “inactive”.
